Assay results as given in PubChem BioAssay (EPA / NIEHS).
Values joined by “and” are separate entries in the source; they are usually repeats but may differ in a detail not shown here. Identical values can stand only once. Where a structure was tested more than once in an assay, its records may differ in their call. Active and inactive are the calls of the source. The calls were made as follows: active = hit-call score of the fitted dose curve at least 0.9, where 1 is the maximum; inactive = score below 0.9.

Key:
[1] = ATG_ISRE_CIS: Attagene CIS-FACTORIAL HepG2 Assay for human Interferon Regulatory Factor 1 (IRF1) binding to an Interferon-Stimulated Response Element (ISRE) (AID 2282948); conditions: HepG2 ISRE cis-reporter (Attagene), mRNA transcription readout; actives raise or lower the signal
In short: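 Quantitation relies on labelled RT-PCR fragments separated by capillary electrophoresis. Human HepG2 cells bearing cis-promoter reporter constructs were treated 24 h; DMSO served as baseline for bidirectional fitting.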

[2] = ATG_M_32_CIS: Attagene CIS-FACTORIAL HepG2 Assay for M32 Transcription Factor (Internal Marker) (AID 2282949); conditions: HepG2 Attagene cis-factorial M32 reporter, mRNA; actives raise or lower the signal;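 also: background control marker of the multiplexed CIS panel rather than a real target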
In short: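 Fluorescent capillary electrophoresis peaks of HpaI-digested, FAM-labelled RT-PCR reporter products give the signal. Source: transiently transfected human liver HepG2 cells, 24 h after chemical dosing; bidirectional fitting against DMSO.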

[3] = ATG_M_06_CIS: Attagene CIS-FACTORIAL HepG2 Assay for M06 Transcription Factor (Internal Marker) (AID 2282950); conditions: HepG2 Attagene CIS-FACTORIAL M06 internal marker reporter; actives raise or lower the signal
In short: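 One of many multiplexed endpoints: HepG2 reporter mRNA after 24 h dosing, detected by RT-PCR and capillary electrophoresis fluorescence; gain or loss of signal analysed against DMSO.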

[4] = molecular target: Hypoxia-inducible factor 1-alpha (Homo sapiens) (UniProt Q16665); experiment: ATG_HIF1a_CIS: Attagene CIS-FACTORIAL HepG2 Assay for human Hypoxia Inducible Factor 1 (HIF1A) (AID 2282951); conditions: HepG2 Attagene cis-factorial HIF1a reporter transcription; actives raise or lower the signal
Hypoxia-inducible factor 1-alpha (Homo sapiens), sequence (Q16665 whole entry, looked up): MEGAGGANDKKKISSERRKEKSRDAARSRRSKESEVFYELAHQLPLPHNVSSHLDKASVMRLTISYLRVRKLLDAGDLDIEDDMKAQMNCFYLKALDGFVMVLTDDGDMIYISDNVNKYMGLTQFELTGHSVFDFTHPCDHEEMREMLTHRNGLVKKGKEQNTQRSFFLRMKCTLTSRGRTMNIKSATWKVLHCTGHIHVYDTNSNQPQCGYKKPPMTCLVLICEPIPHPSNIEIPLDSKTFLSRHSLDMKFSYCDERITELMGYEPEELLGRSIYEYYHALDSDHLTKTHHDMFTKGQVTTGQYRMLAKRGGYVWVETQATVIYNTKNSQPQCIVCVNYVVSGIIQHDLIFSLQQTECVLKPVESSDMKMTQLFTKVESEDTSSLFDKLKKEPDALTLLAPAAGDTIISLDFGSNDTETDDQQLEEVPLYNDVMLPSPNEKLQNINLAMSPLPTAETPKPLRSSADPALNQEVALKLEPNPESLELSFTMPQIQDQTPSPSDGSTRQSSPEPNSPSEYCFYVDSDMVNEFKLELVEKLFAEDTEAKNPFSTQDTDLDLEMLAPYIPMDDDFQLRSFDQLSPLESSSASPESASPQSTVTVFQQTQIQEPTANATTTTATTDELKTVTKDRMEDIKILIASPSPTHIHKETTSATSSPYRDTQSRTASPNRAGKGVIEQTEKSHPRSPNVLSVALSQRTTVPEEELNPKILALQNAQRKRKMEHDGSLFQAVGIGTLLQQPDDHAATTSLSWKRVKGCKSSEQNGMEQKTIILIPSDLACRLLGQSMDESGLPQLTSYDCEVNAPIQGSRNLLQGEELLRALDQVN
In short: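 Dosed 24 h, transfected HepG2 cells yielded total RNA whose reporter transcripts were RT-PCR-amplified and sized by capillary electrophoresis using fluorescent labelling; DMSO defined baseline, with gain and loss of signal both fitted.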

[5] = molecular target: Hepatocyte nuclear factor 6 (Homo sapiens) (UniProt Q9UBC0); experiment: ATG_HNF6_CIS: Attagene CIS-FACTORIAL HepG2 Assay for human Hepatocyte Nuclear Factor 6 (HNF6) (AID 2282952); conditions: HepG2 Attagene cis-factorial HNF6 reporter transcription; actives raise or lower the signal
Hepatocyte nuclear factor 6 (Homo sapiens), sequence (Q9UBC0 whole entry, looked up, the tested form may be a part): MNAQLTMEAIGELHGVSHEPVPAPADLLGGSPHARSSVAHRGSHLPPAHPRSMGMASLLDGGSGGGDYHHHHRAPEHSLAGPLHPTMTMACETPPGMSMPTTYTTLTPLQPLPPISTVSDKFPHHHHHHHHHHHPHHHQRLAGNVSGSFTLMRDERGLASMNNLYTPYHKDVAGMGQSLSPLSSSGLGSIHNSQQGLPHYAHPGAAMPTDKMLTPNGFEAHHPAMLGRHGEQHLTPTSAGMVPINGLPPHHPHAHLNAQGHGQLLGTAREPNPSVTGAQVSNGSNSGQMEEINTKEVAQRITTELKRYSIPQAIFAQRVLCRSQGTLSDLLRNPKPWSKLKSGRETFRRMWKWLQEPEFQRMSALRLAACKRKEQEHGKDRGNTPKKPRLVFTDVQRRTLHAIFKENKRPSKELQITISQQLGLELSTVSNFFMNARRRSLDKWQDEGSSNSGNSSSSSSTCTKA
In short: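 HepG2 cells transiently transfected with cis-element-driven multiplexed reporter units measuring endogenous transcription factor activity. After 24 h exposure, reporter mRNA quantified by RT-PCR, FAM-labelled fragments and capillary electrophoresis; bidirectional fitting versus DMSO.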

[6] = molecular target: Heat shock factor protein 1 (Homo sapiens) (UniProt Q00613); experiment: ATG_HSE_CIS: Attagene CIS-FACTORIAL HepG2 Assay for human Heat Shock Transcription Factor 1 (HSE) (AID 2282953); conditions: HepG2 HSE cis-reporter, Attagene RNA transcription; actives raise or lower the signal
Heat shock factor protein 1 (Homo sapiens), sequence (Q00613 whole entry, looked up): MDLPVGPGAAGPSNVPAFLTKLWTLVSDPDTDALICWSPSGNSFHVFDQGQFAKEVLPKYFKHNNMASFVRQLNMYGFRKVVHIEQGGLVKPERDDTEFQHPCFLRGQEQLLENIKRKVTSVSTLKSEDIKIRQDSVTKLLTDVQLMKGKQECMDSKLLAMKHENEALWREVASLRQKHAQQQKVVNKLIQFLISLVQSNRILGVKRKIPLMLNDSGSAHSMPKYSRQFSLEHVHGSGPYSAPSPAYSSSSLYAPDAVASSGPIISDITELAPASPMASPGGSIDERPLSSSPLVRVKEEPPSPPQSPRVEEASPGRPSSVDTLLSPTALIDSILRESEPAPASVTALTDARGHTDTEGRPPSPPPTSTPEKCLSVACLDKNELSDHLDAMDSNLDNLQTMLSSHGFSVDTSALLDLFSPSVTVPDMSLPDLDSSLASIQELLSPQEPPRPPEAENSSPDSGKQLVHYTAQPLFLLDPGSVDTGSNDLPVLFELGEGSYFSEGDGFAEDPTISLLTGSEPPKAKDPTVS
In short: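 Using HepG2 with transfected cis-driven reporter constructs, compound effects on endogenous factor activity are scored as reporter mRNA change at 24 h. Detection: RT-PCR, HpaI digestion, capillary electrophoresis; bidirectional fitting to DMSO.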

[7] = ATG_MRE_CIS: Attagene CIS-FACTORIAL HepG2 Assay for human Metal Responsive Element (MRE) (AID 2282954); conditions: HepG2 MRE cis-reporter transcription, Attagene multiplex; actives raise or lower the signal
In short: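 Transient MRTU transfection of HepG2 (FuGene 6); 24 h dosing; total RNA → oligo(dT) RT, PCR, 6-FAM primer extension, HpaI cut, CE. Bidirectional fit vs DMSO.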

[8] = ATG_PBREM_CIS: Attagene CIS-FACTORIAL HepG2 Assay for human Phenobarbital-responsive Enhancer Module (PBREM) (AID 2282955); conditions: HepG2 PBREM cis-reporter, Attagene multiplexed transcription; actives raise or lower the signal
In short: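 Transfected liver-derived HepG2 cells exposed 24 h; PBREM reporter transcript quantified via RT-PCR and capillary electrophoresis, with activity in either direction referenced to DMSO.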

[9] = molecular target: Paired box protein Pax-6 (Homo sapiens) (UniProt P26367); experiment: ATG_Pax6_CIS: Attagene CIS-FACTORIAL HepG2 Assay for human Paired Box 6 (PAX6) (AID 2282956); conditions: HepG2 CIS-FACTORIAL PAX6 reporter transcription, RNA readout; actives raise or lower the signal
Paired box protein Pax-6 (Homo sapiens), sequence (P26367 whole entry, looked up): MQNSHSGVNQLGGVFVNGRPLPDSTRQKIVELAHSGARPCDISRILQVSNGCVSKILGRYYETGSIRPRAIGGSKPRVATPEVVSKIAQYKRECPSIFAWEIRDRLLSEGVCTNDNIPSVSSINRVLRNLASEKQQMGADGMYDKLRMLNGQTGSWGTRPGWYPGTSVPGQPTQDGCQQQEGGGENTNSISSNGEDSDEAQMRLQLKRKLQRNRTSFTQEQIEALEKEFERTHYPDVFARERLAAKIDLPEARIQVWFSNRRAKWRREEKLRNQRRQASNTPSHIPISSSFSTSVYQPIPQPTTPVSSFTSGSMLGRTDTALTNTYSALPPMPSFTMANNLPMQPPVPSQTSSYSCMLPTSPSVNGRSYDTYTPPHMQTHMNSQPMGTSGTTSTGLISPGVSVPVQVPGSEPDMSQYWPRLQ
In short: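 After twenty-four hours of chemical exposure, transfected HepG2 cells are harvested for RNA. Cis-promoter reporter transcripts are amplified, fluorescently labelled and sized by capillary electrophoresis, with gain and loss of signal scored against DMSO.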

[10] = ATG_PXRE_CIS: Attagene CIS-FACTORIAL HepG2 Assay for human Pregnane X Receptor Element (PXRE) (AID 2282957); conditions: HepG2 Attagene CIS-FACTORIAL PXRE reporter, mRNA; actives raise or lower the signal
In short: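 HepG2 cells transiently transfected with cis-element-driven multiplexed reporter units; after 24 h chemical exposure, reporter mRNA measured by RT-PCR, 6-FAM labelling, HpaI digestion and capillary electrophoresis. Bidirectional fitting relative to DMSO.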

[11] = ATG_PPRE_CIS: Attagene CIS-FACTORIAL HepG2 Assay for human Peroxisome Proliferator-activated Response Element (PPRE) (AID 2282958); conditions: HepG2 PPRE cis-element reporter, Attagene transcription factor profiling; actives raise or lower the signal
In short: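 Measured endpoint: PPRE-controlled reporter mRNA, detected by RT-PCR and capillary electrophoresis fluorescence, from transiently transfected HepG2 cells 24 h after dosing. Curves fitted in both directions using DMSO baseline.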

[12] = ATG_RORE_CIS: Attagene CIS-FACTORIAL HepG2 Assay for human RAR-related Orphan Receptor Element (RORE) (AID 2282959); conditions: HepG2 Attagene cis-factorial RORE reporter, mRNA; actives raise or lower the signal
In short: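 Transiently transfected HepG2 reporter cells were treated 24 h. Reporter transcripts were detected by RT-PCR and capillary electrophoresis, with bidirectional fitting against DMSO.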

[13] = ATG_Sox_CIS: Attagene CIS-FACTORIAL HepG2 Assay for human SRY-box transcription factor (SOX) (AID 2282960); conditions: HepG2 Attagene cis-factorial SOX reporter, mRNA; actives raise or lower the signal
In short: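 Gain- or loss-of-signal endpoint, fitted bidirectionally with DMSO as negative control. Based on reporter mRNA from transfected HepG2 cells harvested 24 h post-treatment and quantified via RT-PCR and capillary electrophoresis.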

[14] = molecular target: Transcription factor Sp1 (Homo sapiens) (UniProt P08047); experiment: ATG_Sp1_CIS: Attagene CIS-FACTORIAL HepG2 Assay for human Specificity Protein 1 (Sp1) (AID 2282961); conditions: HepG2 Sp1 cis-reporter transcription, actives raise or lower the signal
Transcription factor Sp1 (Homo sapiens), sequence (P08047 whole entry, looked up, the tested form may be a part): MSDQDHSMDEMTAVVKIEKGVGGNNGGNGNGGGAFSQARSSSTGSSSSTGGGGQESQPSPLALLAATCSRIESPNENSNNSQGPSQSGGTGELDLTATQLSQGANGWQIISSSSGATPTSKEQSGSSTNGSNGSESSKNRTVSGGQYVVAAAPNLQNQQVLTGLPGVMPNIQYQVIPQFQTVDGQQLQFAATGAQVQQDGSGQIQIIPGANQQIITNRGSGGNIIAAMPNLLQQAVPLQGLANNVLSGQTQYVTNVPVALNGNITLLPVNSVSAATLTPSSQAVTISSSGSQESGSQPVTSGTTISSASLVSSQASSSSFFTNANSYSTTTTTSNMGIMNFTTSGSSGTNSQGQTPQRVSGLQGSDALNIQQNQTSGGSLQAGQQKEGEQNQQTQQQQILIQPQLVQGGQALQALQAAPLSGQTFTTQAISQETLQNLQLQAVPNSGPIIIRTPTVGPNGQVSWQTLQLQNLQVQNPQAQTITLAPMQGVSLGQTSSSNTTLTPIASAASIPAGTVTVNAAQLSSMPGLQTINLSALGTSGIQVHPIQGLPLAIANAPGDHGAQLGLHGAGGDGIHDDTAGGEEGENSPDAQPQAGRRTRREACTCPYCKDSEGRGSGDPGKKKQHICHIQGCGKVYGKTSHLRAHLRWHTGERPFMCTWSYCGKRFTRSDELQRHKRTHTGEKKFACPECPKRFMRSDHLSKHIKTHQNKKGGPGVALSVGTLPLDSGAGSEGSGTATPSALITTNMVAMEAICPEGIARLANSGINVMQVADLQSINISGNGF
In short: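 Endpoint reflects endogenous Sp1 transcriptional activity, not an exogenous fusion protein: HepG2 cells with transfected cis-regulated reporters, 24 h dosing, RT-PCR/capillary electrophoresis mRNA read-out, DMSO-normalised bidirectional fit.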

[15] = ATG_SREBP_CIS: Attagene CIS-FACTORIAL HepG2 Assay for human Sterol Regulatory Element Binding (SREBP) (AID 2282962); conditions: HepG2 Attagene cis-factorial SREBP reporter, mRNA; actives raise or lower the signal
In short: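 Twenty-four hours after chemical dosing of transfected HepG2 cultures, reporter RNA was converted to cDNA, amplified, end-labelled with 6-FAM and resolved by capillary electrophoresis. Responses were fitted relative to DMSO.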

[16] = molecular target: Signal transducer and activator of transcription 3 (Homo sapiens) (UniProt P40763); experiment: ATG_STAT3_CIS: Attagene CIS-FACTORIAL HepG2 Assay for human Signal Transducer and Activator of Transcription 3 (STAT3) (AID 2282963); conditions: HepG2, Attagene cis-factorial STAT3 reporter transcription; actives raise or lower the signal
Signal transducer and activator of transcription 3 (Homo sapiens), sequence (P40763 whole entry, looked up): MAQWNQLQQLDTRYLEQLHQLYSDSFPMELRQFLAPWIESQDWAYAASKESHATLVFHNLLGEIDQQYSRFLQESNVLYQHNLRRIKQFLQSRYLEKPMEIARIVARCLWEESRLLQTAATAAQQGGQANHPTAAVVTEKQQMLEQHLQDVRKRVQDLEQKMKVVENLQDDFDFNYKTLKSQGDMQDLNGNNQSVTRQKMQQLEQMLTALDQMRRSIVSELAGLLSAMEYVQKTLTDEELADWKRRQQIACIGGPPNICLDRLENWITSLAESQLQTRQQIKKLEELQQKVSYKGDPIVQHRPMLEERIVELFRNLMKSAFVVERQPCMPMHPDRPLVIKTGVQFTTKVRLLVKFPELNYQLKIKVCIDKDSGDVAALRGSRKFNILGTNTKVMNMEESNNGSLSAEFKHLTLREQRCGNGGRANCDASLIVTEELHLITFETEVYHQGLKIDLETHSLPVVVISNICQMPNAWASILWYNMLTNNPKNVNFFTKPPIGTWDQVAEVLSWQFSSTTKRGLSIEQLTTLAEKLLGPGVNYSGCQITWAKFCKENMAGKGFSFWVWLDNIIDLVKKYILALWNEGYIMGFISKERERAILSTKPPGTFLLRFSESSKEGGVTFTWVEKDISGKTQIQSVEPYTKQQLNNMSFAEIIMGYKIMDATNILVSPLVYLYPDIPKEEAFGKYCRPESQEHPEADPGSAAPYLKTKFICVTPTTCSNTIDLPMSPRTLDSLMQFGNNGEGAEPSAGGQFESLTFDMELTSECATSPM
In short: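 Endogenous STAT3-responsive cis-element activity was read in transiently transfected HepG2 cells after 24 h treatment. Reporter transcripts were quantified via RT-PCR and capillary electrophoresis, with DMSO as negative control and bidirectional curve fitting.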

[17] = ATG_TA_CIS: Attagene CIS-FACTORIAL HepG2 Assay for human TA Basal Promoter (AID 2282964); conditions: HepG2 Attagene CIS-factorial TA basal promoter reporter; actives raise or lower the signal
In short: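 Transient MRTU transfection of HepG2 preceded 24 h compound exposure. Reporter mRNA levels were then read by RT-PCR with capillary electrophoresis, and this background-control endpoint was fitted bidirectionally to DMSO.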

[18] = ATG_TCF_b_cat_CIS: Attagene CIS-FACTORIAL HepG2 Assay for human T-Cell-Factor with beta-catenin (TCF/b-cat) (AID 2282965); conditions: HepG2 TCF/beta-catenin cis-reporter transcription, actives raise or lower the signal
In short: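 Endogenous TCF/LEF activity read as reporter transcript level via RT-PCR and capillary electrophoresis fluorescence in transfected HepG2, 24 h exposure; gain or loss of signal fitted against DMSO controls.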

[19] = ATG_TAL_CIS: Attagene CIS-FACTORIAL HepG2 Assay for human TAL Basal Promoter (AID 2282966); conditions: HepG2 Attagene cis-factorial TAL promoter reporter; actives raise or lower the signal;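 also: background control endpoint measuring basal TAL promoter reporter mRNA not a specific factor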
In short: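 HepG2 cells transiently transfected with multiplexed cis-promoter reporter units, dosed 24 h. Reporter mRNA quantified by RT-PCR, 6-FAM labelling, HpaI digestion and capillary electrophoresis; TAL basal promoter serves as background control, fitted bidirectionally versus DMSO.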

[20] = ATG_TGFb_CIS: Attagene CIS-FACTORIAL HepG2 Assay for human Transforming Growth Factor (TGF) (AID 2282967); conditions: HepG2 Attagene CIS TGFb reporter, mRNA transcription; actives raise or lower the signal
In short: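 After a 24-hour incubation with compound, transfected HepG2 cells were lysed for RNA; reporter cDNA was amplified, fluorescently end-labeled and separated by CE. DMSO served as baseline for bidirectional fits.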

With `O=C(Nc1cccc([N+](=O)[O-])c1)c1cc2ccccc2cc1O` the outcome [1] was “inactive”, the outcome [2] was “inactive” and the outcome [3] was “inactive”. The outcome [4] was “inactive”, the outcome [5] was “inactive” and the outcome [6] was “inactive”. The outcome [7] was “inactive”, the AC50 [8] was 3.64 µM (active) and the outcome [9] was “inactive”. For the same compound, the AC50 [10] was 6.79 µM (active), the AC50 [11] was 4.22 µM (active) and the AC50 [12] was 5.99 µM (active). The outcome [13] was “inactive”, the outcome [14] was “inactive” and the outcome [15] was “inactive”. For the same compound, the outcome [16] was “inactive”, the outcome [17] was “inactive” and the outcome [18] was “inactive”. The outcome [19] was “inactive” and the AC50 [20] was 48.1 µM (active).

With `O=c1cc(-c2ccccc2)oc2ccc3ccccc3c12` the outcome [1] was “inactive”, the outcome [2] was “inactive” and the outcome [3] was “inactive”. The outcome [4] was “inactive”, the outcome [5] was “inactive” and the outcome [6] was “inactive”. The outcome [7] was “inactive”, the outcome [8] was “inactive” and the outcome [9] was “inactive”. For the same compound, the AC50 [10] was 1.08 µM (active) and 2.24 µM (active), the outcome [11] was “inactive” and the outcome [12] was “inactive”. For the same compound, the outcome [13] was “inactive”, the outcome [14] was “inactive” and the outcome [15] was “inactive”. The outcome [16] was “inactive”, the outcome [17] was “inactive” and the outcome [18] was “inactive”. For the same compound, the outcome [19] was “inactive” and the outcome [20] was “inactive”.

For `Cc1cc(C(C)(C)C)c(O)c(C(C)(C)C)c1`, the outcome [1] was “inactive”, the AC50 [2] was 53.6 µM (active) and the outcome [2] was “inactive”. The outcome [3] was “inactive”, the outcome [4] was “inactive” and the outcome [5] was “inactive”. The AC50 [6] was 95.9 µM (active), the outcome [6] was “inactive” and the AC50 [7] was 52.9 µM (active) and 91.4 µM (active). The outcome [9] was “inactive”, the AC50 [10] was 8.81 µM (active) and 603 nM (active) and the AC50 [14] was 52.3 µM (active) and 97 µM (active). For the same compound, the AC50 [15] was 33.4 µM (active) and 60 µM (active), the outcome [16] was “inactive” and the outcome [17] was “inactive”. The outcome [18] was “inactive”, the outcome [19] was “inactive” and the outcome [20] was “inactive”.

For `CCCCc1ccc2ccccc2c1S(=O)(=O)O`, the outcome [1] was “inactive”, the outcome [2] was “inactive” and the outcome [3] was “inactive”. The outcome [4] was “inactive”, the outcome [5] was “inactive” and the outcome [6] was “inactive”. For the same compound, the outcome [7] was “inactive”, the outcome [8] was “inactive” and the outcome [9] was “inactive”. For the same compound, the AC50 [10] was 2.52 µM (active), the outcome [11] was “inactive” and the outcome [12] was “inactive”. For the same compound, the outcome [13] was “inactive”, the outcome [14] was “inactive” and the outcome [15] was “inactive”. For the same compound, the outcome [16] was “inactive”, the outcome [17] was “inactive” and the outcome [18] was “inactive”. The outcome [19] was “inactive” and the outcome [20] was “inactive”.
